We go through 9 compounds from PubChem BioAssay (NCI).

Some test systems named below: DU-145 prostate; K-562 leukemia; MALME-3M melanoma; MDA-MB-231 breast; RXF 393 renal; SF-268 CNS; SF-295 CNS; SF-539 CNS; M14 melanoma; HCT-15 colon; HT29 colon; SNB-75 CNS; U251 CNS; PC-3 prostate; SK-MEL-5 melanoma; UACC-62 melanoma; SK-MEL-28 melanoma; UACC-257 melanoma; SNB-19 CNS; LOX IMVI melanoma.
Holding throughout (test): NCI-60 one-dose screen, 48 h (100 = growth as untreated, 0 = no growth, -100 = all killed)
What all share (settings): 10 µM unless noted

About 83,000 compounds went through this panel and 20% of them were active in at least one assay; those are over-represented in the sample as a whole.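 In brief: 96-well plates, 48 h treatment, single concentration, percent growth endpoint.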 A number with no mark means an inactive call. Active and inactive are the calls of the source. Rule for the calls: active = growth percent below 10; inactive = the rest.

Take `COc1ccc(-n2c(SCc3cc(OC)c(OC)c(OC)c3)nc3ccc(C)cc3c2=O)c(OC)c1`: the growth in the experiment with DU-145 prostate was 4.58% (active); in the experiment on K-562 leukemia it was 14.4%; with MALME-3M melanoma, 25.5%; in the experiment on MDA-MB-231 breast, 44.8%; in the experiment on RXF 393 renal it was 19.6%; in the experiment on SF-268 CNS, 44.1%. Further, the growth in the experiment with SF-295 CNS was 6.35% (active); in the experiment on SF-539 CNS it was 20%; with M14 melanoma, 11.2%; with HCT-15 colon, 23.7%; with HT29 colon it was 11.3%; in the experiment with SNB-75 CNS, 29.6%. In addition, the growth in the experiment on U251 CNS is 24.9%; in the experiment on PC-3 prostate, 8.75% (active); in the experiment with SK-MEL-5 melanoma, 17.6%; with UACC-62 melanoma, 24.3%; with SK-MEL-28 melanoma, 40.8%.
On to `CN1CCN(C)c2cncc(Br)c2C1=O`, for which the growth with DU-145 prostate is 114%; with K-562 leukemia it was 102%; in the experiment on MALME-3M melanoma it was 99.3%; in the experiment with MDA-MB-231 breast, 106%; in the experiment on RXF 393 renal, 105%; with SF-268 CNS, 102%. Also, the growth is -85% (active) with SF-295 CNS; 109% in the experiment on SF-539 CNS; 90.3% in the experiment with UACC-257 melanoma; 105% with HCT-15 colon; 107% in the experiment on HT29 colon; 101% with SNB-75 CNS. The growth was 106% in the experiment with SNB-19 CNS; 106% in the experiment with U251 CNS; 103% in the experiment with PC-3 prostate; 101% in the experiment on SK-MEL-5 melanoma; 105% with UACC-62 melanoma; 102% in the experiment with LOX IMVI melanoma. Besides, in the experiment with SK-MEL-28 melanoma, the growth is 110%.
In the case of `CCOC(=O)c1cc2c(n(C)c1=O)-c1cnn(-c3ccc(OC)cc3)c1CC2`, the growth is 117% with DU-145 prostate; 104% in the experiment on K-562 leukemia; 95.1% in the experiment on MALME-3M melanoma; 97.9% with MDA-MB-231 breast; 102% in the experiment on RXF 393 renal; 99.8% with SF-268 CNS. Also, the growth is 91.7% in the experiment with SF-295 CNS; 90.1% with SF-539 CNS; 93.6% in the experiment on UACC-257 melanoma; 106% in the experiment with M14 melanoma; 89% in the experiment on HCT-15 colon; 90.5% in the experiment with SNB-75 CNS. In addition, the growth in the experiment with SNB-19 CNS was 96.6%; in the experiment with PC-3 prostate it was 98.5%; with SK-MEL-5 melanoma it was 98%; with LOX IMVI melanoma, 93.9%; in the experiment with SK-MEL-28 melanoma it was 96.6%.
In the case of `CCOC(=O)n1cc(C2=C(c3cn(C)c4ccccc34)COC2=O)c2ccccc21`, the growth is -14.3% (active) in the experiment with DU-145 prostate; 5.86% (active) with K-562 leukemia; 37.2% in the experiment with MALME-3M melanoma; 25.5% in the experiment on MDA-MB-231 breast; 19.6% with RXF 393 renal; 26% in the experiment on SF-268 CNS. Further, the growth was 1.58% (active) with SF-295 CNS; -16.3% (active) in the experiment with SF-539 CNS; 55.1% with UACC-257 melanoma; 20.1% in the experiment on M14 melanoma; 12.2% in the experiment on HCT-15 colon; 30.5% in the experiment with SNB-19 CNS. The growth was 14.9% with U251 CNS; 28.3% in the experiment with PC-3 prostate; -7.08% (active) in the experiment on SK-MEL-5 melanoma; 26.1% in the experiment with UACC-62 melanoma; 18.7% with LOX IMVI melanoma; 47.7% with SK-MEL-28 melanoma.
For the compound `Cc1ccc2nc(NC(=O)CSC(=S)N3CCN(Cc4ccccc4)CC3)sc2c1`, the growth with DU-145 prostate was -96.9% (active); in the experiment on K-562 leukemia, 11.8%; in the experiment with MALME-3M melanoma, -58% (active); in the experiment with MDA-MB-231 breast, -7.45% (active); in the experiment with RXF 393 renal, -58% (active); in the experiment on SF-268 CNS, -14.9% (active). Besides, the growth in the experiment on SF-295 CNS is -13.1% (active); in the experiment with SF-539 CNS, 1.99% (active); in the experiment with UACC-257 melanoma it was -63.4% (active); with M14 melanoma, -56.7% (active); in the experiment with HCT-15 colon, -37% (active); in the experiment with SNB-75 CNS, -93.2% (active). Moreover, the growth in the experiment with SNB-19 CNS is -22.2% (active); with PC-3 prostate it was -40.2% (active); in the experiment on SK-MEL-5 melanoma, -96.4% (active); in the experiment with LOX IMVI melanoma, -41.3% (active); in the experiment with SK-MEL-28 melanoma, -60% (active).
For the compound `COc1cccc2c(=O)c3c(sc12)c(NCCN(C)C)nc1ccccc13`, the growth in the experiment with DU-145 prostate is 3.35% (active); in the experiment on K-562 leukemia, -60.5% (active); with MALME-3M melanoma, 36.7%; in the experiment with MDA-MB-231 breast it was 12.3%; in the experiment with RXF 393 renal, 3.02% (active); with SF-268 CNS, 20.7%. For the same compound, the growth in the experiment with SF-295 CNS was 36%; in the experiment with SF-539 CNS, 22.5%; in the experiment with UACC-257 melanoma, 29.3%; in the experiment with HCT-15 colon it was 16.5%; in the experiment with HT29 colon, 3.18% (active); with SNB-19 CNS, 36.6%. Besides, the growth is -28.1% (active) in the experiment with U251 CNS; 23% with PC-3 prostate; 32.9% in the experiment with SK-MEL-5 melanoma; 57% with UACC-62 melanoma; -2.57% (active) in the experiment on LOX IMVI melanoma; 43.9% with SK-MEL-28 melanoma.
As to `CC(C)(C)[Si](C)(C)OC1[C@@H](COC(=O)NC(=O)CCl)O[C@@H](n2cnc3c(N)ncnc32)[C@H]1O[Si](C)(C)C(C)(C)C` (stereo partly drawn), the growth is 46.2% in the experiment with DU-145 prostate; -37.6% (active) with K-562 leukemia; -57% (active) with MALME-3M melanoma; 35.7% with MDA-MB-231 breast; 64% in the experiment on RXF 393 renal; -19.6% (active) in the experiment with SF-268 CNS. Also, the growth with SF-295 CNS is 45.7%; with SF-539 CNS, 89.8%; in the experiment on M14 melanoma, 18.4%; in the experiment on HCT-15 colon it was 11.8%; in the experiment on HT29 colon, 32.3%; in the experiment with SNB-75 CNS, 101%. Moreover, the growth in the experiment with U251 CNS is 53.2%; in the experiment on PC-3 prostate, -59.9% (active); with SK-MEL-5 melanoma it was 61.4%; in the experiment on UACC-62 melanoma it was 75.2%; in the experiment with LOX IMVI melanoma, -94% (active); in the experiment with SK-MEL-28 melanoma, 71.8%.
With `Cc1ccc(N=c2nc3sc4c(C)ccc(C)c4n3c(N)c2C#N)cc1`, the growth in the experiment on DU-145 prostate is 105%; in the experiment on K-562 leukemia it was 88.6%; with MALME-3M melanoma it was 125%; with MDA-MB-231 breast, 93.9%; in the experiment with RXF 393 renal, 124%; in the experiment on SF-268 CNS, 92.6%. In addition, the growth in the experiment on SF-295 CNS was 91.1%; with SF-539 CNS, 99.1%; with M14 melanoma, 102%; in the experiment with HCT-15 colon, 104%; with HT29 colon it was 104%; in the experiment on SNB-75 CNS it was 92.1%. The growth in the experiment on U251 CNS is 96.1%; in the experiment with PC-3 prostate it was 88%; in the experiment with UACC-62 melanoma it was 77.9%; with SK-MEL-28 melanoma, 105%.
As to `COc1ncc(F)c(OC)n1`, the growth with DU-145 prostate was 110%; in the experiment on K-562 leukemia, 100%; with MALME-3M melanoma, 103%; in the experiment with MDA-MB-231 breast, 115%; in the experiment with RXF 393 renal, 105%; in the experiment on SF-268 CNS, 104%. The growth with SF-295 CNS is 97.7%; in the experiment with SF-539 CNS, 107%; with UACC-257 melanoma, 101%; in the experiment with M14 melanoma, 102%; with HT29 colon it was 104%; with SNB-75 CNS, 89.1%. The growth was 111% in the experiment with SNB-19 CNS; 92.2% in the experiment with PC-3 prostate; 97.5% with SK-MEL-5 melanoma; 106% with UACC-62 melanoma; 102% in the experiment with LOX IMVI melanoma; 107% with SK-MEL-28 melanoma.
